{"source": "PubChem BioAssay (NCATS)", "note": "Results filed as inconclusive are left out. A call without a number means that no potency is given here. The source made the active and inactive calls. The call rests on the fitted dose curve; in most records, active means well fitted inhibition curve with a large enough effect; inconclusive means small, poorly fitted or top-dose-only effect; inactive means no such curve, though single readings can be large or run the other way. Where a SMILES comes first, the peptide text is derived from it."}
{"test": "Primary qHTS for small molecule stabilizers of the endoplasmic reticulum resident proteome: Secreted ER Calcium Modulated Protein (SERCaMP) assay (AID 1508630)", "settings": "SH-SY5Y GLuc-SERCaMP (Gaussia luciferase released on ER calcium loss) secretion, thapsigargin, luminescence; series mostly up to 38.4 µM", "method_in_brief": "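GLuc-SERCaMP-expressing SH-SY5Y cells, pretreated 16 h with compound, are challenged with thapsigargin to empty ER calcium stores; after 4 h, coelenterazine is added directly to the medium and luminescence is imaged.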"}
{"smiles": "NC(=O)[C@@H]1CCCN1C(=O)[C@H](Cc1ccccc1)NC(=O)[C@@H]1CCCN1C(=O)[C@@H](N)Cc1ccc(O)cc1", "note": "(H-YPFP-NH2)", "activity change, negative = inhibition": "-13.2% [at 3.88 µM] (inactive)"}
{"smiles": "CC1CC2CCC(O2)C(C)C(=O)OC(C)CC2CCC(O2)C(C)C(=O)OC(C)CC2CCC(O2)C(C)C(=O)OC(C)CC2CCC(O2)C(C)C(=O)O1", "note": "(stereo not drawn)", "Potency": "inactive"}
{"smiles": "O[C@@H]1CCCN2C[C@@H](O)[C@@H](O)C12", "note": "(stereo partly drawn)", "Potency": "inactive"}
{"smiles": "O=C(O)/C=C/CO", "Potency": "inactive"}
{"smiles": "N#CC(C#N)=Cc1cc(O)c(O)c([N+](=O)[O-])c1", "Potency": "inactive"}
{"smiles": "CC1CCC2C(C)C(=O)OC3O[C@]4(C)CCC1[C@@]32OO4", "note": "(stereo partly drawn)", "Potency": "inactive"}
{"smiles": "CNc1ccc2oc(C[C@H]3O[C@]4(CC[C@H]3C)O[C@H]([C@H](C)C(=O)c3ccc[nH]3)[C@H](C)C[C@H]4C)nc2c1C(=O)O", "Potency": "inactive"}
{"smiles": "Cc1ccc2c(c1)Cc1c(C(=O)NC3CCCCC3)nn(-c3ccc(Cl)cc3Cl)c1-2", "Potency": "inactive"}
{"smiles": "COC[C@H]([C@@H](O)[C@@H](O)C(=O)NCC[C@@H](C)c1nc(/C=C/C[C@H]2OC3(C[C@H](O)[C@H]2C)OC([C@@H](C[C@@H](O)[C@@H](C)[C@@H](O)[C@@H](C)/C=C(C)/C(C)=C/C=C/C(C)=C\\C#N)OC)[C@@H](OP(=O)(O)O)C3(C)C)co1)N(C)C", "note": "(stereo partly drawn)", "activity change, negative = inhibition": "257% [at 1.51 µM] (inactive)"}
{"smiles": "CCCCC/C=C\\C/C=C\\C/C=C\\CCCCCCC(=O)NCCO", "activity change, negative = inhibition": "-18.9% [at 3.88 µM] (inactive)"}
{"smiles": "CCCCCCCCCCCCCCCCOC[C@H](COP(=O)([O-])OCC[N+](C)(C)C)OC(C)=O", "activity change, negative = inhibition": "-28.3% [at 3.88 µM] (inactive)"}
{"smiles": "C[C@H](NC(=O)[C@@H](N)Cc1ccc(O)cc1)C(=O)N[C@@H](Cc1ccccc1)C(=O)N[C@@H](Cc1ccccc1)C(N)=O", "note": "(H-YAFF-NH2)", "activity change, negative = inhibition": "-10.3% [at 3.88 µM] (inactive)"}
{"smiles": "CN(CC(=O)N[C@H](CO)Cc1ccccc1)C(=O)[C@H](CCS(C)=O)NC(=O)[C@@H](N)Cc1ccc(O)cc1", "note": "(stereo partly drawn) (HELM PEPTIDE1{Y.[CS(=O)CC[C@H](N[*:1])C(=O)[*:2]].[Sar].[OC[C@H](Cc1ccccc1)N[*:1]]}$$$$V2.0)", "activity change, negative = inhibition": "-13.2% [at 3.88 µM] (inactive)"}
{"smiles": "COc1ccc2c(c1O)-c1cc(O)cc3c1[C@@H](C2)N(C)CC3", "Potency": "inactive"}
{"smiles": "C[C@]12CCC3C(CC[C@H]4C[C@H](O)CC[C@]34C)[C@@H]1CC[C@@H]2C(=O)CO", "note": "(stereo partly drawn)", "Potency": "inactive"}
{"smiles": "c1ccc(C2CNCc3ccccc32)cc1", "note": "(stereo not drawn)", "Potency": "inactive"}
{"smiles": "CO[C@@H]1C[C@@H](C[C@H]2CC[C@H](C)[C@@H]([C@@H](C)C(=O)O)O2)O[C@]2(O[C@](C)([C@H]3CC[C@@](C)(C4OC([C@H]5O[C@@](O)(CO)[C@H](C)C[C@@H]5C)C[C@@H]4C)O3)C[C@H]2C)[C@@H]1C", "note": "(stereo partly drawn)", "Potency": "inactive"}
{"smiles": "COC(C/C=C/C=C/CC/C=C\\CC(C)/C=C\\C(=C/C(=O)O)CC(=O)O)/C(C)=C\\C=C(/C)C(=O)O", "note": "(stereo not drawn)", "activity change, negative = inhibition": "-26.8% [at 3.88 µM] (inactive)"}
{"smiles": "O[C@@H]1CCCC[C@@H]1N1CCC(c2ccccc2)CC1", "Potency": "inactive"}
{"smiles": "CC(N)(COP(=O)(O)Oc1ccccc1)C(=O)O", "note": "(stereo not drawn)", "Potency": "inactive"}
{"smiles": "C=C1C(=O)O[C@@H]2C[C@@H](C)[C@@H]3C=CC(=O)[C@@]3(C)[C@@H](O)[C@H]12", "Potency": "inactive"}
{"smiles": "NC1(c2ccccc2Cl)CCCCC1=O", "note": "(stereo not drawn)", "Potency": "inactive"}
{"smiles": "O=C(O)CCC(CP(=O)(O)O)C(=O)O", "note": "(stereo not drawn)", "Potency": "inactive"}
{"smiles": "CC(=O)C1CCC2C3CCC4CC(C)(O)CCC4(C)C3CCC12C", "note": "(stereo not drawn)", "Potency": "inactive"}
{"smiles": "NCCc1cccc(O)c1", "Potency": "inactive"}
{"smiles": "NCCCC[C@H](NC(=O)[C@H](Cc1ccccc1)NC(=O)[C@H](CCCN=C(N)N)NC(=O)[C@@H](N)Cc1ccc(O)cc1)C(N)=O", "activity change, negative = inhibition": "-26.5% [at 3.88 µM] (inactive)"}
{"smiles": "CC1=C2CC3C(CC=C4C[C@@H](O)CC[C@@]43C)[C@@H]2CC[C@]12O[C@@H]1C[C@H](C)CN[C@H]1[C@H]2C", "note": "(stereo partly drawn)", "Potency": "inactive"}
{"smiles": "CC(C)C[C@H](NC(=O)[C@H](Cc1ccccc1)NC(=O)CNC(=O)[C@H](CO)NC(=O)[C@@H](N)Cc1ccc(O)cc1)C(=O)N[C@H](C(=O)O)[C@H](C)O", "activity change, negative = inhibition": "-28.8% [at 3.88 µM] (inactive)"}
{"smiles": "N#Cc1c(Oc2cccc(OS(=O)(=O)CCCC(F)(F)F)c2)cccc1C(F)(F)F", "Potency": "inactive"}
{"smiles": "O=C1CSC(c2ccccc2Cl)c2cc(Cl)ccc2N1", "note": "(stereo not drawn)", "Potency": "inactive"}
{"smiles": "COc1ccc(C(=O)O[C@H]2CC[C@@]3(C)C4CCC5[C@]6(O)C[C@H](O)[C@@]7(O)C(CN8C[C@@H](C)CC[C@H]8[C@@]7(C)O)[C@]6(O)C[C@@]53O[C@@]42O)cc1OC", "note": "(stereo partly drawn)", "Potency": "inactive"}
{"smiles": "CC1(C)[C@@H](O)C[C@H]2[C@](C)(O)[C@@H]3CC[C@H]4[C@@H](O)[C@@]3(C[C@@H](O)[C@@]21O)C[C@@]4(C)O", "Potency": "inactive"}
{"smiles": "CC[C@H](C)[C@H](NC(=O)[C@H](CCCN=C(N)N)NC(=O)[C@H](CCCN=C(N)N)NC(=O)[C@H](CC(C)C)NC(=O)[C@H](Cc1ccccc1)NC(=O)CNC(=O)CNC(=O)[C@@H](N)Cc1ccc(O)cc1)C(=O)O", "activity change, negative = inhibition": "-13% [at 3.88 µM] (inactive)"}
{"smiles": "CCCC[C@@H](C)[C@@H](OC(=O)C[C@@H](CC(=O)O)C(=O)O)[C@H](C[C@@H](C)C[C@H](O)CCCC[C@@H](O)C[C@H](O)[C@H](C)N)OC(=O)C[C@H](CC(=O)O)C(=O)O", "Potency": "inactive"}
{"smiles": "N[C@]1(C(=O)O)CC[C@@H](C(=O)O)C1", "note": "(racemic)", "Potency": "inactive"}
{"smiles": "CCCCCCCCCCCCCCCCOC[C@@H](COP(=O)([O-])OCC[N+](C)(C)C)OC(C)=O", "activity change, negative = inhibition": "-29.1% [at 3.88 µM] (inactive)"}
{"smiles": "C[C@@H]1O[C@H](C[N+](C)(C)C)C[C@@H]1O", "Potency": "inactive"}
{"smiles": "CC(C)[C@H](NC(=O)[C@H](CCC(=O)O)NC(=O)[C@H](Cc1ccccc1)NC(=O)[C@H](C)NC(=O)[C@@H](N)Cc1ccc(O)cc1)C(=O)N[C@H](C(=O)NCC(N)=O)C(C)C", "activity change, negative = inhibition": "-11.9% [at 3.88 µM] (inactive)"}
